A selection: hits, their analogues and other compounds. The true share with any hit is near 7.4%.
Luc counter: counter-screen: inhibitors of Kinase-Glo firefly luciferase. 0.28% of 200,000 active. Potency, µM (titrated, usually from 38.3 µM), for the others: at the highest dose activity change, negative = inhibition, hits mostly inhibitors. Q27757. AID 1379. Kinase-Glo luciferase, ATP luminescence, 8 min; further: on the % scale 0 is the no-effect control and ±100 the full control effect; nearly all actives have a fitted effect of over 60% in size
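Compounds were added to a substrate mix at pH 7.2 (50 mM imidazole, 10 uM ATP, within the enzyme's linear range), followed by Kinase-Glo detection reagent; luminescence was measured after 8 minutes at ambient temperature.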
FLuc counter: counter-screen for miR-21 project: firefly luciferase inhibitors or activators; P08659; purified FLuc, Km substrates, luminescence inhibition; Potency, µM (titrated, usually from 57.5 µM), without a hit: top-dose activity change, negative = inhibition, hits mostly inhibitors; 6.9% of 360,000 active; AID 588342;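 further: plate controls were vehicle for no effect and reference inhibitor for full effect; nearly all actives have a fitted effect of over 55% in size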
Target sequence (P08659 whole entry, looked up): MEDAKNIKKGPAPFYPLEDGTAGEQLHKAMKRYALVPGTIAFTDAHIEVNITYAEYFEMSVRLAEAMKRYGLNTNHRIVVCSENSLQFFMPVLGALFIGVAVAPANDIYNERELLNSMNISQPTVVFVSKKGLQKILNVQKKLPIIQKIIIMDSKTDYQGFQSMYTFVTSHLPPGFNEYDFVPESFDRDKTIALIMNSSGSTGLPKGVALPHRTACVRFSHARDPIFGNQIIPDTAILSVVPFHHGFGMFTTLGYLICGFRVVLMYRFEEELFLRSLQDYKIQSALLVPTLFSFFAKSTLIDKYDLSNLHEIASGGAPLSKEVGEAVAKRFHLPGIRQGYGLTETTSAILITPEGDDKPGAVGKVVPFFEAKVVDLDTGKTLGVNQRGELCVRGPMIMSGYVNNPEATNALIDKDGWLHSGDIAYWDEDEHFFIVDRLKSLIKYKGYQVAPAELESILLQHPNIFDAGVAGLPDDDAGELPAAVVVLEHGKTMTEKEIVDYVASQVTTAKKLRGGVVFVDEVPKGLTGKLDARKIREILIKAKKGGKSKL
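Purified P. pyralis luciferase (10nM final) with 10uM D-luciferin and 10uM ATP (Km levels) in 50mM Tris acetate pH 7.5, 10mM Mg acetate, 0.01% Tween-20, 0.05% BSA; qHTS 6-point titration, ~60 µM downward; luminescence read.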
SMN2 splice enh: SMN2 splice variant enhancement; HEK293 SMN2-luciferase splicing reporter, luminescence, 30-36 h; 2.8% of 210,000 active; Potency, µM (doses to about 46.1 µM), for inactives: top-dose activity change, positive = activation, hits mostly activators; AID 1458; further: % of control where 0% means no effect; nearly all actives have a fitted effect of over 55% in size
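HEK293 cells carry an SMN2 […]–luciferase reporter in which exon 7 inclusion puts luciferase in frame. Cells were plated 10-12 h before compound addition, then incubated 30-36 h at 37C. ONE-Glo luminescence was read; sodium butyrate at 4.5 mM final served as control.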
NPC1 promoter act: activators of NPC1 promoter | Huh7 NPC1 promoter luciferase reporter, 24 h | Potency, µM (highest dose often 9.22 µM), for the others: top-dose activation, hits mostly activators | 2.4% of 320,000 active | AID 485313; further: % of control where 0% means no effect; nearly all actives have a fitted effect of over 60% in size
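Luciferase expression driven by the NPC1 promoter was measured in stably transfected Huh7 cells after a 24 h compound incubation, using a luciferase reagent and a luminescence read.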
Rab9 prom act: activators of Rab9 promoter. Huh7 Rab9 promoter-luciferase reporter, luminescence, 24 h. Potency, µM (highest dose often 9.22 µM), for the others: at the top dose activation, negative = inhibition, actives largely listed as activators. 2.8% of 320,000 active. AID 485297; further: % of control where 0% means no effect; nearly all actives have a fitted effect of over 60% in size
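Luminescence read-out: Huh7 cells stably expressing Rab9-luciferase, treated 24 h with compound at 37 °C, then lysed with luciferase reagent for 10 min at ambient before reading.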
ELG1 genotoxic: genotoxicity induction in ELG1-luciferase HEK293T cells; Potency, µM (doses to about 46 µM), for inactives: at the top dose activity change, positive = activation, most hits filed as activators; AID 504466; HEK293T ELG1-luciferase reporter, luminescence, 16 h; 1.3% of 330,000 active; further: % of control where 0% means no effect; nearly all actives have a fitted effect of over 60% in size
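Reporter readout depends on ELG1 protein level, which increases with genetic stress. After 16 hr compound exposure at 37 °C, luciferase activity was quantified using ONE-Glo.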
* = called active by the depositor; [ ] = another dose, or the depositor's remark. The call rests on the fitted dose curve; in most records, active means well fitted curve in the direction sought with a large enough effect; inconclusive means small, poorly fitted or top-dose-only effect, or another doubt; inactive means no such curve, though single readings can be large; an effect the other way counts as inactive or inconclusive. Potency means the concentration at half of the fitted maximal effect.

O=C(c1ccc([N+](=O)[O-])o1)N1CCN(c2nc3ccc(F)cc3s2)CC1 was read as FLuc counter 5%, NPC1 promoter act -6%, Rab9 prom act 16% and ELG1 genotoxic -4%.
Nc1ccc(N=Nc2ccccc2)c(N)c1 was read as SMN2 splice enh 28µM*.
COc1ccc(CNC(=O)c2cnn3c(C)c(Cc4ccc(F)cc4)c(C)nc23)cc1 was read as FLuc counter -5%.
For O=C(NC(=S)Nc1ccccc1O)c1ccccc1Cl the results were Luc counter 2%, FLuc counter 24µM*, SMN2 splice enh 13µM*, NPC1 promoter act inconclusive, Rab9 prom act 3.2µM* and ELG1 genotoxic inconclusive.
For COc1cccc(-n2c(SCc3ccc(F)cc3)nc3c([nH]c4ccccc43)c2=O)c1 the results were FLuc counter 0%.
Screening CCOc1ccc(NC(=O)c2ccc(N)cc2)cc1 returned Luc counter -6%, FLuc counter 9.5µM*, SMN2 splice enh inconclusive, NPC1 promoter act inconclusive, Rab9 prom act inconclusive and ELG1 genotoxic inconclusive.
`COc1ccc(C(=O)c2sc(Nc3ccccc3)nc2C)cc1` gave FLuc counter inconclusive, NPC1 promoter act 1%, Rab9 prom act -4% and ELG1 genotoxic 0%.
`O=C(C1CCN(S(=O)(=O)c2ccccc2)CC1)N1CCc2ccccc21` gave FLuc counter 21µM*, NPC1 promoter act 21%, Rab9 prom act inconclusive and ELG1 genotoxic -3%.
`c1ccc(C(c2ccccc2)c2nc(-c3cccnc3)no2)cc1` gave FLuc counter 0%, NPC1 promoter act -7%, Rab9 prom act 0% and ELG1 genotoxic 2%.
Cc1nc(N2N=C(c3ccc(Cl)cc3)CC2c2ccco2)sc1C(=O)N(C)C (stereo unspecified) was read as Luc counter 5%, FLuc counter 15µM*, SMN2 splice enh 10%, NPC1 promoter act -1%, Rab9 prom act 2% and ELG1 genotoxic 1%.
Screening Cc1cc(Cl)ccc1N(CC(=O)NCCSCc1ccco1)S(C)(=O)=O returned Luc counter 0%, FLuc counter -2%, NPC1 promoter act -8%, Rab9 prom act -8% and ELG1 genotoxic 0%.
For CC(=O)c1ccc(N2CCN(C(=O)CCS(=O)(=O)c3ccc4c(c3)oc(=O)n4C)CC2)cc1 the results were FLuc counter -3%.
For Cc1cc(NC(=O)c2coc(=O)c(Br)c2)ccc1C(C)C the results were FLuc counter 5.4µM*, NPC1 promoter act 18%, Rab9 prom act inconclusive and ELG1 genotoxic inconclusive.
`Cc1ccc(OCC(=O)Nc2ccc(C)c(F)c2)c([N+](=O)[O-])n1` gave FLuc counter 9.5µM*, NPC1 promoter act 2.2µM*, Rab9 prom act 2µM* and ELG1 genotoxic inconclusive.
`COc1cccc(-c2nc(-c3ccc(-c4ccccc4)nc3OC)no2)c1` gave FLuc counter 2.4µM* and SMN2 splice enh 1%.
For CCOc1ccc(C(=O)Nc2cccc3cccnc23)cc1 the results were FLuc counter inconclusive, NPC1 promoter act 3%, Rab9 prom act 0% and ELG1 genotoxic 12%.
`CCOc1ccc(NC(=O)CSc2ncc(-c3ccc(F)cc3)n2Cc2ccco2)cc1` gave FLuc counter -1%, NPC1 promoter act -1%, Rab9 prom act -12% and ELG1 genotoxic -8%.
Screening Cc1ccc(-n2c(C)cc(/C=N/NC(=O)c3ccc(CN4CCOCC4)cc3)c2C)cc1 returned Luc counter -2%, FLuc counter 15µM*, SMN2 splice enh -32%, NPC1 promoter act -3%, Rab9 prom act -1% and ELG1 genotoxic -7%.
CCc1ccc(-c2cn3nc(-c4ccccc4)cnc3n2)cc1 was read as FLuc counter -19%, NPC1 promoter act inconclusive, Rab9 prom act 2µM* and ELG1 genotoxic 12%.
For O=C(COc1ccccc1)N1CCN(C(=O)c2ccc([N+](=O)[O-])cc2)CC1 the results were Luc counter inconclusive, FLuc counter 9.5µM*, NPC1 promoter act 4µM*, Rab9 prom act 3.2µM* and ELG1 genotoxic inconclusive.
For COC(=O)CN1C(=O)CSc2ccc(S(=O)(=O)Nc3cccc(C)c3)cc21 the results were FLuc counter -13%.
For COc1cccc(CNCCSc2nnnn2-c2ccccc2)c1OC the results were FLuc counter 5%.
For Cc1ccc(NC(=O)CCSCCC(=O)Nc2ccc(C)c(C)c2)cc1C the results were Luc counter -7%, FLuc counter 17µM*, SMN2 splice enh -1%, NPC1 promoter act -1%, Rab9 prom act -4% and ELG1 genotoxic 0%.
Nc1cc(-c2ccc(Br)cc2)nn1Cc1ccccc1 was read as Luc counter -3%, FLuc counter 17µM*, NPC1 promoter act -10%, Rab9 prom act -17% and ELG1 genotoxic 7%.
Screening C/C(=N\Nc1cccc(C(=O)O)c1)c1ccc(Cl)s1 returned FLuc counter 11µM*, NPC1 promoter act 3.2µM*, Rab9 prom act 2.8µM* and ELG1 genotoxic inconclusive.
For CCOC(=O)c1ccccc1NC(=O)Cn1c(=O)n(Cc2nc(-c3ccccc3)no2)c(=O)c2ccccc21 the results were FLuc counter 6%.
CCC(=O)c1ccc(N2CCN(C(=O)c3ccccc3F)CC2)c(F)c1 was read as Luc counter 1%, FLuc counter -10%, SMN2 splice enh -23%, NPC1 promoter act 8%, Rab9 prom act -4% and ELG1 genotoxic -14%.
Screening c1ccc(CCCc2nc(-c3ccccn3)no2)cc1 returned Luc counter 0%, FLuc counter 17µM*, SMN2 splice enh 20µM*, NPC1 promoter act 2.8µM*, Rab9 prom act 2.2µM* and ELG1 genotoxic inconclusive.
`COC(=O)c1cccc(NC(=O)c2nn(C(C)C)c(=O)c3ccccc23)c1` gave Luc counter 10%, FLuc counter -1%, SMN2 splice enh -12%, NPC1 promoter act 18%, Rab9 prom act -1% and ELG1 genotoxic 9%.

Screens (PubChem)
